# Activity calls are given as the source filed them.
# What was measured:
# Albumin (Bos taurus) = Albumin (Bos taurus) (UniProt P02769); experiment: bovine serum albumin binders on microarray, profiling panel, artefact control for SMM control protein annotation, biochemical, small-molecule microarray, Alexa647 label, 635/667 nm fluorescence (AID 1118); conditions: BSA-A647 binding, fluorescence 635 nm, higher = more signal;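 note: score merges 667 nm emission intensity and signal-to-noise per printed compound spot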
# [1] = small-molecule microarray binders of probe aXIP, primary screen, biochemical, NeuroSMM set, 635/667 nm fluorescence (AID 1119); conditions: higher = more signal, called active from +8 up or from −8 down;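 note: probe is the protein aXip251-270 applied at 1 µg/mL to compound-printed slides; binding of probe to printed compounds measured as 667 nm fluorescence plus signal to noise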
# [2] = small-molecule binders of probe aNOTCH3, primary screen, biochemical, small-molecule microarray, 635/667 nm fluorescence (AID 1120); conditions: higher = more signal;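 note: probe is a biotin-tagged antibody raised against NOTCH3 rather than NOTCH3 protein; score merges spot fluorescence near 667 nm with spot signal to noise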
# [3] = small-molecule binders of probe aNOTCH2, primary screen, biochemical, small-molecule microarray, 635/667 nm fluorescence (AID 1121); conditions: higher = more signal;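 note: score merges feature fluorescence read at 667 nm with its signal to noise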
# [4] = molecular target: Carbonic anhydrase 2 (Homo sapiens) (UniProt P00918); experiment: CAII small-molecule binders, profiling panel, biochemical, small-molecule microarray, Alexa647-labelled CAII (AID 1122); conditions: CAII-A647 binding fluorescence, higher = more signal
# [5] = COS7 lysate on small-molecule microarray, probe aHis, 635 nm (AID 1123); conditions: COS7 cell lysate, fluorescence, higher = more signal;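 note: z-score combines 667nm fluorescence intensity with signal-to-noise per printed compound spot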
# [6] = compound binding in COS7 lysate, probe aLAP1, primary screen, cell lysate, small-molecule microarray (AID 1124); conditions: probe aLAP1, fluorescence, higher = more signal;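 note: lysate comes from COS7 cells expressing LAP1 and is applied at 0.3 µg/mL; score merges spot fluorescence near 667 nm with signal-to-noise over triplicate slides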
# Sam68 (KHDRBS1) = experiment: Sam68 small-molecule binders, primary screen, biochemical, small-molecule microarray, 635 nm fluorescence (AID 1125); conditions: small-molecule microarray binding, higher = more signal;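 note: score merges 667 nm channel intensity with signal to noise over triplicate slides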
# [7] = system: Chordin-like protein 2 (CHRDL2); experiment: CHRDL2 small-molecule binders, primary screen, biochemical, small-molecule microarray, 635 nm fluorescence (AID 1126); conditions: small-molecule microarray binding, fluorescence 635 nm; higher = more signal;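 note: printed compound slides probed with Chrdl2 protein at 4 µg/mL for 1 h at 4 C; score merges 667 nm emission intensity with signal to noise over three replicate slides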
# [8] = molecular target: Concanavalin-A (Canavalia ensiformis) (UniProt P02866); experiment: ConA small-molecule binders, primary screen, artefact control for SMM control protein annotation, biochemical, small-molecule microarray, Alexa647 label, 635 nm (AID 1127); conditions: ConA-A647 binding fluorescence, higher = more signal;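 note: z combines 667 nm emission intensity with signal-to-noise across three replicate slides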
# Chain of Concanavalin-A (Canavalia ensiformis) (P02866 whole entry, looked up): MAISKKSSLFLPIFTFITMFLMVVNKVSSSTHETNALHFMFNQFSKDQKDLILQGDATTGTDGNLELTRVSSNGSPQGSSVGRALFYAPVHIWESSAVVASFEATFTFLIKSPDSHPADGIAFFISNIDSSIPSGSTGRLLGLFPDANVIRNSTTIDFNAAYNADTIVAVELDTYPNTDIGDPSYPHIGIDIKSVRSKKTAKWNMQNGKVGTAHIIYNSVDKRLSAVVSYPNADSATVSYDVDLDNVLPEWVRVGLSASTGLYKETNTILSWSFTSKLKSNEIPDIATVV
# Chain of Albumin (Bos taurus) (P02769 whole entry, looked up): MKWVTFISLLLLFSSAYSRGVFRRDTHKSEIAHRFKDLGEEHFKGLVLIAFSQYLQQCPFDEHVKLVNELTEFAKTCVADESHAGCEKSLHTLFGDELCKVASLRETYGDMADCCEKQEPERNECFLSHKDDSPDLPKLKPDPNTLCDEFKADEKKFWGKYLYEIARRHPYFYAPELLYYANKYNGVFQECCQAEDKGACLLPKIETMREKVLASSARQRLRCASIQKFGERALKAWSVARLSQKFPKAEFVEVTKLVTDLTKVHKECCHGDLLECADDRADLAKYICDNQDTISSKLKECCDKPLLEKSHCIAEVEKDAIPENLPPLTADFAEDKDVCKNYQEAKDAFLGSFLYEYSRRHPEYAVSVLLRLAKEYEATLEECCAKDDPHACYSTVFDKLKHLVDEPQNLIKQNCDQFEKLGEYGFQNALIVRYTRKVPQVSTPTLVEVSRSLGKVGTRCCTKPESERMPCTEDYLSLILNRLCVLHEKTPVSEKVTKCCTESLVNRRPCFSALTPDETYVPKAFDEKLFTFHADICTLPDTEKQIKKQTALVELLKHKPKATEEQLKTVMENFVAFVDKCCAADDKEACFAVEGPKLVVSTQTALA
Structure (SMILES),composite z-score (Albumin (Bos taurus)),composite Z-score [1],composite z-score [2],composite z-score [3],composite z-score [4],composite z-score [5],composite z-score [6],composite z-score (Sam68 (KHDRBS1)),composite z-score [7],composite z-score [8]
NC(=O)NCC#Cc1ccc2c(c1)[C@]1(C(=O)N2)[C@H](C(=O)Nc2nc3ccccc3s2)[C@H]2C(=O)O[C@H](c3ccccc3)[C@H](c3ccccc3)N2[C@@H]1c1ccccc1OCCO,0.46,1.24 (inactive),1.1,0.0196,0.39,2.83,1.14,1.18,0.277,1.08
C=C(COC)C(=O)CC[C@@H](OC(C)=O)c1ccc(CO)o1,-0.0861,0.365 (inactive),-0.0311,0.169,0.662,-0.137,-0.311,0.298,1.13,0.0796
C[C@H]1NC(=O)[C@@]23C(=O)N[C@@H](Cc4ccccc4)C2[C@H](C)[C@@]2(C)O[C@H]2C3/C=C/C/C=C\CNC(=O)[C@@H]2CCCN2C1=O (stereo not given in full),-0.274,0.542 (inactive),-0.229,-0.14,0.507,0.0441,-0.301,0.574,0.258,1.13
COC(=O)[C@@]1(CCS(=O)(=O)c2ccccc2)N=C(c2ccc(OCCCO)cc2)O[C@H]1c1ccccc1CN=[N+]=[N-],-0.307,0.559 (inactive),0.0807,0.0657,0.691,2.4,0.372,1.34,-0.149,1.08
O=C1NC(=O)C2C1C=CC(C(O)c1cc(C(F)(F)F)cc(C(F)(F)F)c1)N2Nc1ccccn1 (stereo not given),0.0063,0.416 (inactive),-0.0972,-0.0486,0.673,2.15,0.536,0.079,0.673,0.297
NC(=O)N1C(=O)C2C(C1=O)C1C=C(c3ccc(CO)cc3)C2C(c2cccs2)N1Cc1cccc(OC(F)(F)F)c1 (stereo not given),-0.137,0.29 (inactive),0.111,-0.0449,0.72,0.669,0.798,-0.882,0.38,-0.0204
C=C(C)[C@@H]1CC=C(C(O)C2C=CC3C(=O)N(c4ccccc4)C(=O)C3N2Nc2ccccc2)CC1 (stereo not given in full),0.889,0.788 (inactive),0.75,0.405,0.879,2.84,0.736,1.3,0.543,1.13
CN1C(=O)C2C=CC(C(O)c3ccccc3)N(N(c3ccccc3)c3ccccc3)C2C1=O (stereo not given),0.273,0.22 (inactive),0.215,0.105,0.763,0.321,1.34,-0.494,0.781,-0.529
CCCC[C@@H]1C[C@H]1[C@@H](NC(=O)c1ccco1)c1ccccc1C(F)(F)F,0.706,-0.234 (inactive),1.91,0.752,0.561,1.09,0.451,-0.215,0.23,0.418
COc1ccccc1CN1C(=O)c2ccccc2[C@@]2(Cc3ccccc3N(CC(C)C)C2=O)[C@@H]1c1ccc(CO)cc1,-0.119,0.188 (inactive),-0.211,-0.143,-0.137,0.19,0.249,0.253,-0.238,0.277
C[C@H]1C2[C@H](Cc3ccccc3)NC(=O)[C@]23C(=O)N[C@H](Cc2ccccc2)C(=O)N2CCC[C@H]2C(=O)NC/C=C\C/C=C/C3[C@@H]2O[C@]12C (stereo not given in full),0.157,0.0894 (inactive),-0.0613,0.0022,0.0997,-0.0175,0.249,0.194,0.132,0.78
COCCOC(=O)N1C(=O)[C@@]2(c3ccccc31)[C@H](C(=O)N1CCc3cc(OC)c(OC)cc3C1)[C@H]1C(=O)O[C@H](c3ccccc3)[C@H](c3ccccc3)N1[C@@H]2c1ccc(OCCO)cc1,0.843,-0.386 (inactive),-0.0343,-0.0903,0.486,2.59,0.953,1.32,0.417,1.09
O=C1C2C=CC(C(O)c3cccc4ccccc34)N(Nc3ccccc3F)C2C(=O)N1c1ccccc1 (stereo not given),0.799,0.791 (inactive),0.614,0.0007,0.728,2.76,0.491,1.29,-0.539,1.09
CO[C@H]1O[C@H](CO)[C@@H](OC(=O)Nc2cccc(F)c2)[C@H](OC(=O)Nc2ccccc2)[C@@H]1OC(=O)Nc1ccccc1,0.875,0.311 (inactive),0.138,0.003,0.555,2.54,1.02,1.3,-0.219,0.724
COc1ccc(C#Cc2ccc3c(c2)[C@]2(C(=O)N3)[C@H](C(=O)NC[C@H](O)c3ccccc3)[C@H]3C(=O)O[C@H](c4ccccc4)[C@H](c4ccccc4)N3[C@@H]2c2ccc(O)cc2)cc1,0.186,0.658 (inactive),0.0585,-0.139,0.566,2.46,0.624,1.29,-0.0259,1.13
O=C1O[C@H](c2ccccc2)[C@H](c2ccccc2)N2[C@H]1[C@@H](C(=O)N1CCCCCCC1)[C@]1(C(=O)Nc3ccc(C#CCCO)cc31)[C@H]2c1ccccc1OCCO,0.536,10.7 (active),2.31,1.14,1.12,5.54,1.3,1.35,1.7,1.21

Structure (SMILES),composite z-score (Albumin (Bos taurus)),composite Z-score [1],composite z-score [2],composite z-score [3],composite z-score [4],composite z-score [5],composite z-score [6],composite z-score (Sam68 (KHDRBS1)),composite z-score [7],composite z-score [8]
CCC[C@@H]1C[C@@]1(CCC)[C@@H](NC(=O)c1ccccc1)c1cccc(Cl)c1,0.941,0.432 (inactive),1.38,0.808,0.326,2.63,0.245,1.33,0.0667,0.954
NC(=O)NCC#Cc1ccc2c(c1)[C@]1(C(=O)N2)[C@H](C(N)=O)[C@H]2C(=O)O[C@H](c3ccccc3)[C@H](c3ccccc3)N2[C@@H]1c1ccc(O)cc1,-0.0636,1.42 (inactive),0.286,0.668,0.688,3.15,0.505,0.652,-0.034,-0.279
CC(=O)n1cc(C(O)C2C=CC3C(=O)N(c4ccccc4)C(=O)C3N2Nc2ccc([N+](=O)[O-])cc2)c2ccccc21 (stereo not given),0.932,0.406 (inactive),0.0159,0.386,0.778,2.22,1.33,1.34,-1.4,0.823
CCOC(=O)C1=C[C@@H](C(C)(C)C)N(S(=O)(=O)c2ccc(C)cc2)[C@H]1c1ccc(F)cc1,0.316,-0.171 (inactive),0.169,-0.0254,0.287,1.61,0.397,1.29,0.16,0.819
C=CC[C@@]12N=C(c3ccc(OCCCO)cc3)O[C@@H]1c1ccccc1N(C)C2=O,-0.16,-0.419 (inactive),0.0637,-0.0374,0.655,2.67,0.319,1.22,0.718,0.838
COc1ccc(CCNC(=O)[C@@]2(Sc3ccc(C)cc3)CC(=O)N(C3Cc4ccccc4C3)[C@@H]2c2ccc(CO)cc2I)cc1,-0.101,-0.235 (inactive),0.0425,-0.192,0.729,1.17,-0.286,0.608,-0.235,-1.26
C=C(COC)/C(=C/C[C@@H](OC(=O)c1ccncc1)c1ccc(CO)o1)c1cc(C(=O)OC)ccc1OC,0.0436,-0.0882 (inactive),0.0979,-0.104,0.482,0.641,1.46,1.31,1.1,1.14
C=C[C@H](CO[Si](CC)(CC)CC)N(Cc1ccc(OC(C)=O)c(OC)c1)S(=O)(=O)c1ccc(Br)cc1,0.848,0.646 (inactive),0.295,0.0727,0.56,1.33,0.897,1.29,1.31,1.13
COCCOC(=O)N1C(=O)[C@@]2(c3cc(C#CC4(O)CCCCCC4)ccc31)[C@H](c1ccccc1OCCO)N1[C@H](c3ccccc3)[C@H](c3ccccc3)OC(=O)[C@H]1[C@@H]2C(=O)N1CCN(c2ncccn2)CC1,0.781,-0.291 (inactive),-0.0313,-0.0432,0.596,1.12,0.384,1.29,0.336,1.09
NC(=O)NCC#Cc1ccc2c(c1)[C@]1(C(=O)N2)[C@H](c2ccccc2OCCO)N2[C@H](c3ccccc3)[C@H](c3ccccc3)OC(=O)[C@H]2[C@@H]1C(=O)Nc1nc2ccccc2s1,0.403,0.105 (inactive),0.288,-0.123,0.237,1.63,0.0159,1.07,-0.287,0.748
COc1ccc([Si](C)(C)[C@H]2[C@H](CCO)O[C@@]3(C(=O)N(Cc4ccc(N(C=O)c5ccccc5)cc4)c4ccccc43)[C@@H]2C)cc1,0.598,-0.12 (inactive),-0.127,-0.164,-0.0062,0.407,-0.33,-0.852,-0.957,0.538
CC(C)C(=C=CC[C@H](O)c1ccc(OCCO)cc1)CCO,0.467,-0.435 (inactive),-0.116,-0.174,0.228,1.83,0.182,1.28,0.489,0.549
CC(C)C(=C=CC[C@@H](O)c1ccc(OCCO)cc1)C[C@@H](O)COCc1ccccc1,0.531,-0.114 (inactive),0.0744,-0.105,0.624,0.924,0.664,1.19,0.325,-0.625
C=CCNC(=O)[C@@H]1[C@H]2C(=O)O[C@H](c3ccccc3)[C@H](c3ccccc3)N2[C@H](c2ccc(O)cc2)[C@@]12C(=O)Nc1ccc(C#CCNC(N)=O)cc12,0.118,0.0219 (inactive),-0.169,-0.166,0.352,0.636,0.73,0.512,-0.671,0.0889
CCCCN1CC=CC23O[C@@H]4C=CCCOC(=O)C4[C@H]2C(=O)N(CCCCCCO)[C@@H]3C1=O (stereo not given in full),0.339,0.0289 (inactive),-0.275,-0.175,0.876,0.376,0.316,0.474,-1,-0.254
COC(=O)[C@H](Cc1ccccc1)N[C@@H](/C=C/C1CC1)[C@H](O)Cc1ccccc1,0.0881,-0.16 (inactive),-0.246,-0.244,0.209,-0.255,0.0885,-0.0844,-0.0635,0.65

# — PubChem BioAssay
